Calb FLC: C. albicans growth modulation with fluconazole | C. albicans CaCi-2 (fluconazole-resistant clinical isolate) + fluconazole, Alamar Blue growth, 48 h | 300,000 tested, 0.57% active | growth inhibition, % (no concentration beside the values);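 active = growth inhibition above about 58% in most replicates, limit read from the data, passing the limit was not always enough; inconclusive = exactly half the replicates above a set limit; inactive = most replicates below a set limit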;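 note: all wells also contain fluconazole at 8 µg/ml as a sub-toxic cotreatment; 0% = median of DMSO wells and 100% = median of geldanamycin control wells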
SKKanGAS inh: blocks kanamycin growth of S. pyogenes SKKanGAS strain | BacTiter-Glo, 6 h | AID 1662 | 300,000 tested, 1.3% active | inhibition, % at 7.5 µM;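 active = mean replicate score, as percent of positive control median, at least 50; inconclusive = mean below 50 but one replicate at or above 50; inactive = mean and every replicate below 50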;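 note: strain carries kanamycin resistance gene driven by streptokinase promoter and grows in 40 µg/ml kanamycin; loss of luminescence reflects streptokinase promoter inhibition or plain growth inhibition; 0% = median of DMSO wells and 100% = positive control at its reference dose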
tim10-1 inh: inhibits growth of tim10-1 mutant yeast; 330,000 tested, 2.2% active; inhibition, % at 20 µM; S. cerevisiae tim10-1 ts strain growth, BacTiter-Glo, 24 h;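 active = inhibition of at least 40%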;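 note: mutant grown at 25 °C; 0% = DMSO wells with yeast and 100% = wells holding no yeast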
TIM10 inh: growth inhibitors of TIM10 yeast strain; S. cerevisiae TIM10 strain growth, BacTiter-Glo luminescence, 24 h; 330,000 tested, 1.4% active; inhibition, % at 10 µM;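 active = inhibition of 40% or more at the single tested concentration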;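 note: wild-type TIM10 isogenic control strain grown at permissive 25 °C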
PfHsp90 set2: growth inhibition of yeast expressing Plasmodium Hsp90; S. cerevisiae expressing PfHsp90, BacTiter-Glo ATP, 48 h; yeast lacking PDR1 and PDR3 efflux regulators; inhibition, % at 9.4 µM; 310,000 tested, 0.32% active;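 active = every replicate shows inhibition above about 80%, whatever the replicate mean, limit read from the data; inconclusive = mean inhibition reaches the set limit but some replicate falls short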;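 note: 0% = DMSO neutral controls and 100% = 20 µM radicicol positive controls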
tim23-1 inh: inhibits growth of tim23-1 mutant yeast. AID 463212. inhibition, % at 20 µM. S. cerevisiae tim23-1 growth, BacTiter-Glo luminescence, 24 h. 330,000 tested, 1.3% active;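 active = growth inhibition of the mutant yeast at or above 50%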;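 note: temperature-sensitive mutant grown at 25 °C; plate controls were DMSO-treated mutant yeast for no effect and medium wells lacking yeast for full effect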
The depositor's hits bear a star; ? = inconclusive; . = no result given. An excerpt weighted towards active compounds, which were near 4.7% of everything screened.

SMILES | Calb FLC | SKKanGAS inh | tim10-1 inh | TIM10 inh | PfHsp90 set2 | tim23-1 inh
CC1(C)CC(c2nc(-c3ccc(Cl)cc3)cs2)CCS1 (stereo unspecified) | -17 | 65* | 14 | 1 | 8 | 15
O=C(NN1CCCCC1)c1cnn2c(C(F)F)cc(-c3ccccc3)nc12 | -3 | 8 | -7 | -9 | -10 | -11
Cc1cccc(NC(=O)CSCC(=O)Nc2ccccc2C(=O)NC2CC2)c1 | 0 | -7 | 12 | -8 | -13 | -6
Cc1oc2c(c1C(=O)c1ccc(Cl)cc1)C(=O)C(=O)c1ccccc1-2 | 3 | 75* | . | . | . | .
Cc1cc(NS(=O)(=O)c2ccc(NC(=O)CSc3nc4sc(C)c(C)c4c(=O)[nH]3)cc2)no1 | 8 | 54* | -28 | -15 | 4 | -15
Cc1cc(NC(=O)CN2C(=O)c3ccccc3S2(=O)=O)no1 | 6 | 29 | 1 | -1 | 1 | 2
O=C(NCCc1ccccc1)c1c(O)c2cccc3c2n(c1=O)CC3 | 90* | 23 | 22 | -4 | 19 | 17
C/C(=N\NC(=O)COc1cccc(C)c1)c1ccc2ccccc2c1O | -21 | . | 6 | 10 | -13 | 7
Cc1ccccc1Nc1c(-c2ccccn2)nc2ccccn12 | 6 | -2 | -11 | 25 | -11 | 47
S=C1NC2(CCCCC2)NN1c1ccccc1 | 78* | -8 | 2 | -32 | -5 | -31
COc1cccc(C2CC(c3cccs3)=NN2C(=O)CSc2nc3c(cnn3-c3ccc(F)cc3)c(=O)[nH]2)c1OC (stereo unspecified) | 37 | 57* | 16 | 11 | 1 | 15
COc1ccc2c(c1)c(=O)oc1c(C)c(OCc3ccc(C(=O)O)cc3)ccc12 | 5 | 52* | . | . | -11 | .
O=[N+]([O-])c1cc(S(=O)(=O)O)cc([N+](=O)[O-])c1NN(c1ccccc1)c1ccccc1 | -3 | 4 | 18 | 4 | -28 | 11
COc1ccc(/C=C/C(=O)NC(=S)NNC(=O)c2c(-c3ccccc3)noc2C)cc1 | 3 | 89* | -4 | 25 | -1 | 18
CCOC(=O)C1=C(C(=O)OCC)N(Cc2ccccc2)CCC1=O | . | . | . | . | 11 | .
CCCn1cnnc1CNC(=O)C1CCC(=O)N(CCc2cccc(F)c2)C1 (stereo unspecified) | 8 | -1 | -10 | 3 | -17 | -6
CCOc1ccccc1C(=O)OCC(=O)Nc1nnc(-c2ccccc2)o1 | 0 | 77* | 3 | -3 | . | 17
O=C(CCCN1C(=O)/C(=C\c2ccccc2)SC1=S)Nc1cccc(C(=O)O)c1 | -5 | 12 | 7 | 1 | -49 | 10
CCN1C/C(=C\c2cccc([N+](=O)[O-])c2)C(=O)/C(=C/c2cccc([N+](=O)[O-])c2)C1 | . | . | . | . | 95* | .
O=C1C=C(NCc2ccccc2)c2ccccc2C1=O | 99* | 29 | . | . | -2 | .
COC(=O)c1ccc(NC(=O)Cn2nc(C(=O)Nc3ccc(C)cc3)ccc2=O)cc1 | -30 | 2 | 10 | 3 | -9 | 6
CC(=O)c1cccc(NC(=O)/C=C/c2ccc(S(=O)(=O)N3CCOCC3)cc2)c1 | . | . | 11 | 2 | -6 | 12
COc1ccccc1C(=O)Nc1nnc(S(=O)(=O)N2CCCCCC2)s1 | -8 | 4 | 16 | 6 | -7 | 34
CCOc1cc(C=O)cc(N=Nc2cccc([N+](=O)[O-])c2)c1O | 104* | 2 | 8 | -8 | -9 | 16
S=c1[nH]nc(-c2ccco2)n1/N=C/C(Cl)=C/c1ccccc1 | 5 | 26 | 8 | 35 | -42 | 40
SMILES | Calb FLC | SKKanGAS inh | tim10-1 inh | TIM10 inh | PfHsp90 set2 | tim23-1 inh
Cc1cnc(NC(=O)c2c(O)c3cccc4c3n(c2=O)CCC4)s1 | -13 | -4 | . | . | . | .
O=C1C2CCCCN2C(=O)N1CCN1CCN(c2cccc(Cl)c2)CC1 (stereo unspecified) | . | . | . | . | 12 | .
CC(C)n1ncc2c(C(=O)NCCc3ccc(S(N)(=O)=O)cc3)cc(C3CC3)nc21 | . | . | 5 | -3 | 24 | 2
COc1ccc(C(CNC(=O)c2ccc(-c3ccccc3)cc2)N(C)C)cc1OC (stereo unspecified) | -3 | 1 | 18 | 10 | -7 | 10
C[C@]12C(=O)N(c3ccc(Br)cc3)C(=O)N1[C@H]1c3ccccc3OC[C@@H]1[C@H]2c1ccccc1 | . | . | 9 | 4 | -18 | 34
CCC(c1nnnn1C1CCCC1)N1CCC(C(N)=O)CC1 (stereo unspecified) | -9 | 3 | 17 | -17 | -10 | 13

Bioassay records from PubChem BioAssay.
